Data published in PubChem BioAssay AID2676 (National Center for Advancing Translational Sciences (NCATS), 2010).
The campaign covered roughly 370,000 compounds. About 1,100 (0.3%) were called active. Another 1% or so got no clear call; they are omitted. The call rests on the fitted dose curve; in most records, active means well fitted activation curve with a large enough effect; inconclusive means small, poorly fitted or top-dose-only effect; inactive means flat fitted curve, though single readings scatter. Only a selection was taken, and actives are over-represented in it overall.

target: Relaxin receptor 1 (Homo sapiens) (UniProt Q9HBX9); experiment: qHTS Assay for Agonists of the Relaxin Receptor RXFP1; conditions: HEK293T-RXFP1 cAMP TR-FRET, 30 min; series mostly up to 57.5 µM; activation: at the top concentration; further: nearly all actives have a fitted effect of over 60% in size
From the text: NIH Chemical Genomics Center [NCGC] NIH Molecular Libraries Probe Production Centers Network [MLPCN] MLPCN Grant: R03 MH085705-01A1 Assay Submitter (PI): Alexander Agoulnik NCGC Assay Overview: The relaxin hormone is involved in the variety of biological functions in normal tissues and diseases. The role of relaxin is well-established in female reproduction and parturition, mammary gland and endometrial development, maintenance of myometrial quiescence during pregnancy. Relaxin signaling through its G protein-coupled receptor (GPCR) RXFP1 results in ECM remodeling through regulation of collagen deposition, cell invasiveness, proliferation and overall tissue homeostasis. […] Recombinant human relaxin (rhRlx) is currently being tested in clinical trials as a protective agent in congestive heart failure, in treating severe preeclampsia, and as an anti-fibrotic agent in systemic sclerosis. Upon relaxin binding RXFP1 activation leads to the activation of adenylate cyclase (AC) via Gs. cAMP will activate PKA, which phosphorylates many signaling proteins. Thus, detection of cAMP increase is an easy and reliable indication of relaxin receptor activation. To screen for agonists of the relaxin receptor, a HEK293T cell line stably transfected with RXFP1 was used. RXFP1 activation was assayed by changes in cAMP levels as detected with a time-resolved fluorescence energy transfer (TR-FRET) cAMP detection kit.
NCGC Assay Protocol Summary: This is a cell-based assay for cAMP second messenger response to screen for agonists of the RXFP1 receptor. The assay was conducted in the presence of a PDE4 inhibitor (Ro 20174). The cells were lysed and the cAMP levels were measured with a TR-FRET cAMP kit. Presence of cAMP in the cell lysate disrupts binding between the cryptate-labeled anti-cAMP and d2-labeled cAMP pair, leading to a decrease in the TR-FRET signal. Data were normalized to the controls for basal activity (buffer only) and 100% activity (29 nM porcine relaxin). The EC50 values were determined from concentration-response data modeled with the standard Hill equation 1536-well assay protocol for the HEK293 RXFP1 cAMP assay: (1) Add 3 ul HEK293 RXFP1 cell culture. 2000 cells/well in DMEM/F12, 10% FBS, 1x Pen/Strep (dispensed offline with MultiDrop Combi). (2) Incubate 16-24 hr at 37C, 5% CO2. (3) Add 1 ul 400uM Ro20174 in DPBS, 0.05% BSA, 0.005% Tween 20. (3) Add 23 nl compounds in DMSO solution. Final concentration was 0.5 - 58 uM. (4) Incubate 30 min at 37C, 5% CO2. (5) Add 1 ul cAMP-d2 in lysis buffer (HTRF cAMP HiRange kit, CisBio). (6) Add 1 ul anti-cAMP antibody-cryptate in lysis buffer (HTRF cAMP HiRange kit, CisBio). (7) Incubate 30 min at room temperature. (6) Detect the assay plate in a ViewLux plate reader (PerkinElmer) with Ex=320 nm, Em1=615 nm and Em2=665 nm. Keywords: relaxin, RXFP1, RXFP2, G-protein coupled receptor, cAMP, agonist, high throughput screening, MLSMR, MLSCN, NIH Roadmap, qHTS and NCGC
On the % scale 0 is the no-effect control and ±100 the full control effect.

Relaxin receptor 1 (Homo sapiens), sequence (Q9HBX9 whole entry, looked up): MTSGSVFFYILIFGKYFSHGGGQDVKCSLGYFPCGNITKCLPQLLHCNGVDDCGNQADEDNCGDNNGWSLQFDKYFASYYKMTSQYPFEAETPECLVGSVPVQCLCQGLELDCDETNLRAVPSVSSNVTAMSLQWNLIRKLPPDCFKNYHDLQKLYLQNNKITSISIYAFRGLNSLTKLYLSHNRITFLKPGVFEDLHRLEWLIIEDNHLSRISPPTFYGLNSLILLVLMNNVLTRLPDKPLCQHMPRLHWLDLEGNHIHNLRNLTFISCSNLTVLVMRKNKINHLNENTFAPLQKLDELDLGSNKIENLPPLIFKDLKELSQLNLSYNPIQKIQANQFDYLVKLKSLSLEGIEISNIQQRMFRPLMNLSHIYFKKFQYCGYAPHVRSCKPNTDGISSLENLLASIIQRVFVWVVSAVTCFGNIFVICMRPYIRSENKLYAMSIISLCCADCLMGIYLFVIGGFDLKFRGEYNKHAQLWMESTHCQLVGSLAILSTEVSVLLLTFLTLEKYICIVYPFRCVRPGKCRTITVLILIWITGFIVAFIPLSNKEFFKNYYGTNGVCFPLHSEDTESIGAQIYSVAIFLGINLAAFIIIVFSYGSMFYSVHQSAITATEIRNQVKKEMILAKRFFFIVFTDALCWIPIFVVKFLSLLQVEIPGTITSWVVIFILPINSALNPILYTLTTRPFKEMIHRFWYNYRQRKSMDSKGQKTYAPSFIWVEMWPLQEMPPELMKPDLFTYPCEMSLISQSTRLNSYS

activation, inactive:
COc1ccc(CNC(=O)c2cc3c(=O)[nH]c4ccccc4c3s2)cc1 20.9%
COc1ccccc1CNC(=O)C(=O)NCC(c1ccco1)S(=O)(=O)c1ccc(F)cc1 (stereo not given) -0.717%
COc1ccc(Br)cc1CNC(=O)c1cc(=O)[nH]c2ccc(S(=O)(=O)N3CCCC3)cc12 2.91%
COc1ccc(-c2cn3c(n2)sc2cc(C(=O)Nc4ccccc4F)ccc23)cc1 12.7%
COc1ccc(-c2cn3c(n2)sc2cc(C(=O)Nc4ccc(F)cc4)ccc23)cc1 6.49%
Cc1ccc(S(=O)(=O)N(Cc2nc(-c3ccc(Cl)cc3)no2)C2CCCCC2)cc1 0.473%
O=C(Nc1ccc(Br)cc1)c1ccc(Br)c(S(=O)(=O)NCc2ccccc2)c1 2.11%
Cc1nn2c(=O)cc(COC(=O)c3cccc(NC(=O)COc4ccccc4Cl)c3)nc2s1 0.441%
CCOc1cccc2sc(N3CCN(C(=O)C4CC4)CC3)nc12 2.27%
CC(C)(C)C1CCc2c(sc(NC(=O)c3ccccc3F)c2C(=O)N2CCCCC2)C1 (stereo not given) 6.29%
COc1ccc(CNC(=O)CSc2n[nH]c(-c3ccc(F)cc3)n2)cc1 1.03%
CCC(C)Nc1oc(-c2ccc(COc3ccc(Cl)cc3)o2)nc1C#N (stereo not given) 0.927%
CCOC(=O)c1ccc(CSc2nnc3cc(C)c4ccccc4n23)cc1 -0.266%
COc1ccccc1OCC(=O)Nc1nnc2n1CCS2 3.18%
CCc1ccc(CN(Cc2ccco2)C(=O)COc2ccc(Cl)c(C)c2)cc1 -2.55%
CCOc1ccccc1C(=O)NCC(c1ccc(N(C)C)cc1)N1CCCC1 (stereo not given) -0.212%
Cc1cccc(Nc2cc(C)nc(-n3nc(C)cc3C)n2)c1 2.8%
Cc1ccc2oc(=O)c3cnn(CC(=O)NCc4ccccc4Cl)c3c2c1 11.8%
Cc1ccc(-c2cnc(NCc3ccc(C(C)C)cc3)n2C)cc1 2.92%
COc1ccc(/C=C/c2nc(C#N)c(NCc3ccc(F)cc3)o2)cc1OC 7.14%
COc1cccc(-c2nnc3n(CCc4ccccc4)c(=O)c4ccccc4n23)c1O -6.16%
CCCSc1ncc(Cl)c(C(=O)Nc2sc3c(c2C(=O)NCCOC)CCCC3)n1 0.71%
O=C(COc1ccccc1Cl)Nc1ccc2nc(SCC(=O)N3CCCC3)sc2c1 -0.6%
Cc1ccc(CNC(=O)CCc2c(C)nn(-c3ccc(N4CCCC4)nn3)c2C)cc1 1.44%
Cc1cc(C)c(NC(=O)CN2C(=O)c3cccnc3Oc3ccc(Cl)cc32)c(C)c1 -0.402%
Cc1cccc(CSc2nc3ccncc3n2CC(=O)N(C)C2CCCCC2)c1 26.3%
O=C(CSc1nccn1Cc1ccc(F)cc1)NCc1ccccc1 1.6%
Cc1ccc(NC(=O)CSc2nnc3[nH]c(=O)cc(C)n23)cc1Cl 1.96%
COc1ccc(-c2nc(SCC(=O)N3CCCCC3C)n[nH]2)cc1 (stereo not given) 4.16%
O=C(c1cccc(Br)c1)N1CCN(Cc2cc(=O)n3nc(-c4ccccc4)sc3n2)CC1 0.565%
Cc1ccc(-n2cnc3cc(C(=O)NCCC4=CCCCC4)ccc32)cc1Cl -0.218%
Brc1ccc2c(c1)NC(c1cccnc1)=NC(c1ccccc1)=N2 2.1%
CCc1cnc2c(c1SCC(=O)N1CCC(C)CC1)c(=O)n(C)c(=O)n2C 12.8%
Cc1cc(C)c(/C=C/c2onc(C)c2S(=O)(=O)N2CCC(C(=O)Nc3ccc(Cl)cc3C)CC2)c(C)c1 0.56%
CCCNC(=O)c1ccc2c(c1)ncn2-c1ccc(C)cc1C -0.066%
COc1ccc(S(=O)(=O)NCc2cccn2Cc2cccc(C)c2)cc1Cl 3.64%
CCOC(=O)N1CCc2c(sc(NCc3cccc(F)c3)c2C(=O)Nc2ccccc2OCC)C1 3.22%
COc1cccc(OCCn2c(-c3ccc(Br)cc3)nc3ccccc3c2=O)c1 -2.88%
O=C(CCS(=O)(=O)c1ccc2c(c1)NC(=O)CO2)Nc1cccc(C(F)(F)F)c1 -0.361%
CCOc1ccc(C(=O)/C=C/c2cn(CC(O)CN3CCCCCC3)c3ccccc23)cc1 (stereo not given) -1.71%
COc1ccc(N2CCN(C(=O)CSCc3nc(-c4ccccc4Cl)oc3C)CC2)cc1 0.152%
Cc1ccc(NC(=O)NC(C)c2c(-n3cccc3)sc(C)c2C)c(C)c1 (stereo not given) -0.32%
CCc1cc2c(cc3c(=O)n(CC(=O)NCc4cccc(Cl)c4)nc(CC)n32)s1 12.2%
Cc1ccc(-n2ncc3c(N4CCC(C(N)=O)CC4)ncnc32)cc1 16.5%
COC(=O)c1ccc(NC(=O)CCc2c(C)nc3c(c(C)nn3-c3ccc(C)cc3)c2C)cc1 -1.04%
CCCCOc1ccc(CN2C(=O)C(=O)c3cc(Br)cc(C)c32)cc1OC 0.139%
CCOc1ccccc1CNC(=O)Nc1cn(CC(C)C)c(=O)c2ccccc12 -0.657%
CN(Cc1ccccc1)C(=O)c1cn(C)c2ccc(S(=O)(=O)N3CCCCC3)cc2c1=O -0.519%
Cc1ccccc1CNC(=O)Cn1c(C)c2cnn(-c3ccccc3)c(=O)c2c1C 1.46%
Cc1ccc2oc3c(c(=O)c2c1)C(c1ccc(O)cc1)N(Cc1ccc2c(c1)OCO2)C3=O (stereo not given) -0.0237%
